Laboratory results from PubChem BioAssay (EPA / NIEHS).
The source made the active and inactive calls. The calls were made as follows: active = hit-call score of the fitted dose curve at least 0.9, where 1 is the maximum; inactive = score below 0.9.

Assays:
Details in all cases: mRNA level, 48 h; actives raise or lower the signal
[1] = read-out: Bcl-2 (BAX) gene, BAX (gene 581); experiment: LTEA_HepaRG_BAX: Life Technologies and Expression Analysis (LTEA) Assay for Bcl-2 (BAX) gene using HepaRG (AID 2283470)
How it was run: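 Cells were thawed, plated for 48 h, moved to serum-free induction medium and dosed for 48 h (highest concentration 100 uM, half-log steps, 0.5% DMSO). Total RNA was then analysed for BAX expression by qRT-PCR.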

[2] = read-out: adenosine kinase (ADK) gene, ADK (gene 132); experiment: LTEA_HepaRG_ADK: Life Technologies and Expression Analysis (LTEA) Assay for adenosine kinase (ADK) gene using HepaRG (AID 2283471)
How it was run: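 Differentiated HepaRG cells dosed 48 h in serum-free induction medium, 0.5% DMSO vehicle, eight half-log concentrations from 100 uM, in duplicate. ADK mRNA by TaqMan qRT-PCR normalised to ACTB, GAPDH, POLR2A; bidirectional fit versus DMSO.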

[3] = read-out: Alpha-fetoprotein (AFP) gene, AFP (gene 174); experiment: LTEA_HepaRG_AFP: Life Technologies and Expression Analysis (LTEA) Assay for Alpha-fetoprotein (AFP) gene using HepaRG (AID 2283472)
How it was run: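 Chemicals were tested on differentiated HepaRG cells for 48 hours at eight concentrations up to 100 uM, with 0.5% DMSO as vehicle. AFP expression was then quantified by qRT-PCR and analyzed for gain or loss relative to DMSO.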

BCL2L11 (gene 10018) = experiment: LTEA_HepaRG_BCL2L11: Life Technologies and Expression Analysis (LTEA) Assay for Bcl-2 (BCL2L11) gene using HepaRG (AID 2283473)
How it was run: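 Cells were plated, cultured 48 h, switched to serum-free induction medium, then dosed in duplicate for 48 h at eight half-log concentrations up to 100 uM. Lysates underwent RNA isolation and TaqMan qRT-PCR; gain or loss versus DMSO was fitted.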

[4] = read-out: Apolipoprotein A-V (APOA5) gene, APOA5 (gene 116519); experiment: LTEA_HepaRG_APOA5: Life Technologies and Expression Analysis (LTEA) Assay for Apolipoprotein A-V (APOA5) gene using HepaRG (AID 2283474)
How it was run: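 Human liver HepaRG cells are treated 48 h with test chemicals (100 uM top, half-log dilutions, 0.5% DMSO). APOA5 mRNA induction or loss is measured by qRT-PCR relative to vehicle.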

[5] = read-out: Apoptosis regulator Bcl-2 (Homo sapiens) (UniProt P10415); experiment: LTEA_HepaRG_BCL2: Life Technologies and Expression Analysis (LTEA) Assay for Bcl-2 gene using HepaRG (AID 2283475)
How it was run: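 Plated human HepaRG cells are exposed to test chemicals for 48 h across eight concentrations from 100 uM downward in half-log steps (0.5% DMSO). BCL2 expression is then measured by qRT-PCR with housekeeping normalisation and fitted bidirectionally against vehicle.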

[6] = read-out: Bcl-2 (BID) gene, BID (gene 637); experiment: LTEA_HepaRG_BID: Life Technologies and Expression Analysis (LTEA) Assay for Bcl-2 (BID) gene using HepaRG (AID 2283476)
How it was run: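 Cells are plated, cultured 48 h, switched to serum-free induction medium, then dosed 48 h (100 uM top, half-log steps, 0.5% DMSO). RNA is isolated and BID expression read by qRT-PCR.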

Caspase-3 (Homo sapiens) = Caspase-3 (Homo sapiens) (UniProt P42574); experiment: LTEA_HepaRG_CASP3: Life Technologies and Expression Analysis (LTEA) Assay for cysteine-aspartic acid protease (CASP3) using HepaRG (AID 2283477)
How it was run: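 In HepaRG liver cells dosed for 48 h at up to 100 uM (eight-point, duplicate), CASP3 expression changes are scored by qRT-PCR. Activity is fitted in both directions with 0.5% DMSO as baseline.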

[7] = read-out: Cytochrome P450 (CYP24A1), CYP24A1 (gene 1591); experiment: LTEA_HepaRG_CYP24A1: Life Technologies and Expression Analysis (LTEA) Assay for Cytochrome P450 (CYP24A1) using HepaRG (AID 2283478)
How it was run: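 Human liver HepaRG cultures receive each chemical for 48 h across an eight-point half-log series topping at 100 uM in 0.5% DMSO. Induction or suppression of CYP24A1 mRNA is scored relative to vehicle after housekeeping-gene normalization.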

[8] = read-out: Cytochrome P450 (CYP1A2), CYP1A2 (gene 1544); experiment: LTEA_HepaRG_CYP1A2: Life Technologies and Expression Analysis (LTEA) Assay for Cytochrome P450 (CYP1A2) using HepaRG (AID 2283479)
How it was run: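 Assesses CYP1A2 mRNA in human HepaRG liver cells after 48 h chemical exposure at up to 100 uM. Values come from qRT-PCR with bidirectional curve fitting relative to DMSO.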

[9] = read-out: cysteine-aspartic acid protease (CASP8), CASP8 (gene 841); experiment: LTEA_HepaRG_CASP8: Life Technologies and Expression Analysis (LTEA) Assay for cysteine-aspartic acid protease (CASP8) using HepaRG (AID 2283480)
How it was run: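 qRT-PCR readout of CASP8 mRNA, normalized to three housekeeping genes, after 48 h chemical exposure of HepaRG cells; 8-point half-log series, top 100 uM, 0.5% DMSO vehicle. Bidirectional curve fitting against DMSO baseline.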

[10] = read-out: Cytochrome P450 (CYP2B6), CYP2B6 (gene 1555); experiment: LTEA_HepaRG_CYP2B6: Life Technologies and Expression Analysis (LTEA) Assay for Cytochrome P450 (CYP2B6) using HepaRG (AID 2283481)
How it was run: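 Using 48 h treatment of HepaRG cells in serum-free induction medium, concentrations spanned half-log steps from 100 uM in 0.5% DMSO vehicle. CYP2B6 mRNA induction or loss is scored by qRT-PCR against DMSO.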

[11] = read-out: Cytochrome P450 2C19 (Homo sapiens) (UniProt P33261); experiment: LTEA_HepaRG_CYP2C19: Life Technologies and Expression Analysis (LTEA) Assay for CYP2C19 using HepaRG (AID 2283482)
How it was run: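 Human HepaRG liver cells received test chemicals for 48 h (highest 100 uM, half-log dilutions in 0.5% DMSO). CYP2C19 mRNA induction or loss is read by multiplexed qRT-PCR and fitted in both directions versus vehicle.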

CYP2C8 (gene 1558) = experiment: LTEA_HepaRG_CYP2C8: Life Technologies and Expression Analysis (LTEA) Assay for CYP2C8 using HepaRG (AID 2283483)
How it was run: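 HepaRG (human liver line), 48 h chemical exposure, 8-pt half-log series from 100 uM, 0.5% DMSO vehicle. Readout: CYP2C8 transcript by qRT-PCR, housekeeping-normalized. Bidirectional fit vs DMSO baseline.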

CYP2C9 (gene 1559) = experiment: LTEA_HepaRG_CYP2C9: Life Technologies and Expression Analysis (LTEA) Assay for CYP2C9 using HepaRG (AID 2283484)
How it was run: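 HepaRG, 48 h dosing, 8-pt half-log series, top 100 uM, 0.5% DMSO vehicle. Read-out: CYP2C9 transcript by TaqMan qRT-PCR, housekeeping-normalized (ACTB/GAPDH/POLR2A). Gain or loss fitted vs DMSO baseline.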

CYP2E1 (gene 1571) = experiment: LTEA_HepaRG_CYP2E1: Life Technologies and Expression Analysis (LTEA) Assay for CYP2E1 using HepaRG (AID 2283485)
How it was run: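 Readout is qRT-PCR of CYP2E1 mRNA, normalized to three housekeeping genes and fitted bidirectionally against 0.5% DMSO. HepaRG cells were dosed 48 h at eight concentrations, highest 100 uM with half-log dilutions.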

CYP4A11 (gene 1579) = experiment: LTEA_HepaRG_CYP4A11: Life Technologies and Expression Analysis (LTEA) Assay for CYP4A11 using HepaRG (AID 2283486)
How it was run: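 Readout is CYP4A11 mRNA induction or suppression (qRT-PCR, ACTB/GAPDH/POLR2A normalization) in human HepaRG cells after 48 h chemical treatment, concentrations to 100 uM in 0.5% DMSO, fitted bidirectionally against vehicle.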

[12] = read-out: Cytochrome P450 3A4 (Homo sapiens) (UniProt P08684); experiment: LTEA_HepaRG_CYP3A4: Life Technologies and Expression Analysis (LTEA) Assay for CYP3A4 using HepaRG (AID 2283487)
How it was run: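 Differentiated HepaRG cells in serum-free induction medium exposed in duplicate for 48 h to 8 half-log concentrations up to 100 uM in 0.5% DMSO. CYP3A4 mRNA measured by qRT-PCR normalized to ACTB, GAPDH and POLR2A; bidirectional fit versus DMSO.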

[13] = read-out: DNA damage-inducible transcript 3 (DDIT3), DDIT3 (gene 1649); experiment: LTEA_HepaRG_DDIT3: Life Technologies and Expression Analysis (LTEA) Assay for DNA damage-inducible transcript 3 (DDIT3) using HepaRG (AID 2283488)
How it was run: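 Cells are human HepaRG liver cells treated for 48 h with eight half-log concentrations up to 100 uM in 0.5% DMSO. Transcript levels come from qRT-PCR normalized to three housekeeping genes, with activity fitted in both directions relative to vehicle.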

[14] = read-out: Pro-epidermal growth factor (Homo sapiens) (UniProt P01133); experiment: LTEA_HepaRG_EGF: Life Technologies and Expression Analysis (LTEA) Assay for Epidermal growth factor (EGF) using HepaRG (AID 2283489)
How it was run: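 EGF expression changes in human HepaRG cells are scored by bidirectional fitting relative to 0.5% DMSO controls. Chemicals are tested at eight half-log concentrations up to 100 uM for 48 h in serum-free induction medium.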

Measured: outcome

Sequence of Cytochrome P450 3A4 (Homo sapiens) (P08684 whole entry, looked up): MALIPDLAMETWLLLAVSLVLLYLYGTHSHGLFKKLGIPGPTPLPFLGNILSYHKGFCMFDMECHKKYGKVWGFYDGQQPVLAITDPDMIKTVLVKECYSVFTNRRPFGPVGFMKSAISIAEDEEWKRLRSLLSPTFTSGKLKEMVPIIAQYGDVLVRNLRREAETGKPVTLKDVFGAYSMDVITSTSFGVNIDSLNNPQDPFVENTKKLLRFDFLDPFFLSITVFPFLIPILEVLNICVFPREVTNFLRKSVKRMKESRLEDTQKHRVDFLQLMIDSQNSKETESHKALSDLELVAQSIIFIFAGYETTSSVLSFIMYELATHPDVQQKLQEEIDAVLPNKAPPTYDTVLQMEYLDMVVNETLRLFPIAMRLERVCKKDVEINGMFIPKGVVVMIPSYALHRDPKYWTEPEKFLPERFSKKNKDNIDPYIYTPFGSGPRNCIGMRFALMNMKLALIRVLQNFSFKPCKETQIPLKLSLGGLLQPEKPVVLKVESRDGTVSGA
Sequence of Cytochrome P450 2C19 (Homo sapiens) (P33261 whole entry, looked up): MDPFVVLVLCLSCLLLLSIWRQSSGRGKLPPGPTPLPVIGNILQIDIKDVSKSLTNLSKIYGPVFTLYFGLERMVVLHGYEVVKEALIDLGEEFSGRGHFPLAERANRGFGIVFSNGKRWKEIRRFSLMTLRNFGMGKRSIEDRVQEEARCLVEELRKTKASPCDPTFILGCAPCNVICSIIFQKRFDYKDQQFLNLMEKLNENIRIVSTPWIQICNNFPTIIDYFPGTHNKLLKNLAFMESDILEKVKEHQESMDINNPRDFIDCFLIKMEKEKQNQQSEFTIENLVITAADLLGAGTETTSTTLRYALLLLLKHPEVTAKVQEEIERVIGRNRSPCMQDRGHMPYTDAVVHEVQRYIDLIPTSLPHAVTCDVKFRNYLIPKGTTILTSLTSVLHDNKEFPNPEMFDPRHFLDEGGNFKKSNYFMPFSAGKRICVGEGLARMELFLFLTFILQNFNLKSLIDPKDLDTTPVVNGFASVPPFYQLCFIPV
Sequence of Apoptosis regulator Bcl-2 (Homo sapiens) (P10415 whole entry, looked up): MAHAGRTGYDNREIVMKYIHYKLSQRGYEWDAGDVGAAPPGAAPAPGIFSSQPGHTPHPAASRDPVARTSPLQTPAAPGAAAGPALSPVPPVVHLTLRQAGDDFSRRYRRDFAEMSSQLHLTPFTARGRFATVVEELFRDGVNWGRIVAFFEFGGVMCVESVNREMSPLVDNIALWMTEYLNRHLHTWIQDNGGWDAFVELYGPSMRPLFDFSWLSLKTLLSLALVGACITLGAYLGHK
Sequence of Caspase-3 (Homo sapiens) (P42574 whole entry, looked up): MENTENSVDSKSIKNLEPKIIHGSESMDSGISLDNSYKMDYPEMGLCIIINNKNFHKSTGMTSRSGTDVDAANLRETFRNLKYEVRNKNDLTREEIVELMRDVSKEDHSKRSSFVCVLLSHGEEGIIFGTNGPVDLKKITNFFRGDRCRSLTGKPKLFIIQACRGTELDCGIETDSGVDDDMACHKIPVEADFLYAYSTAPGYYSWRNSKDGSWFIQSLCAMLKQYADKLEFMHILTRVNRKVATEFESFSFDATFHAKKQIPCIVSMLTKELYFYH

CS(=O)(=O)OCCCCOS(C)(=O)=O
inactive: [1] | [2] | [3] | BCL2L11 (gene 10018) | [4] | [5] | [6] | Caspase-3 (Homo sapiens) | [7] | [8] | [9] | [10] | [11] | CYP2C8 (gene 1558) | CYP2C9 (gene 1559) | CYP2E1 (gene 1571) | CYP4A11 (gene 1579) | [12] | [13] | [14]
